Assay results reported in PMC7862700, “An all-to-all approach to the identification of sequence-specific readers for epigenetic DNA modifications on cytosine”.

Experiments:
Test in all cases: DAPPL (digital affinity profiling via proximity ligation, sequencing); 10 mM Tris-HCl pH 7.5, 50 mM NaCl, 1 mM DTT, 4% glycerol, room temperature, 30 min; GST-TFs on glutathione beads, 16-mer random dsDNA library, 0.1% formaldehyde crosslink after washing; high values mean tight binding
FEV = target: T1, FEV (Homo sapiens, UniProt Q99581 1-238); details: protein: recombinant; tags: N-terminal GST; dsDNA, one strand shown
T1 sequence: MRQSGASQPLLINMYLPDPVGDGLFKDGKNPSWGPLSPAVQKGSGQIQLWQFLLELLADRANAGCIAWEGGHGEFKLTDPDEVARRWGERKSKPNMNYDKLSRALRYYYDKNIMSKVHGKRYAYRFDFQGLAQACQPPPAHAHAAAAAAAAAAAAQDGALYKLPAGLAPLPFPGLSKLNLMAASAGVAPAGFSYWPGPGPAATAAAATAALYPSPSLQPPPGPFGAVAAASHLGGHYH
Method in brief: (§1)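 Binding signal is each hexamer's read frequency for a factor divided by its frequency in the tag-only sample. The factors were GST-fused human transcription factors from yeast, captured on glutathione beads, DNA-barcoded and pooled with that sample. Pools were incubated with 200 nmole of a random double-stranded 16-mer DNA library in Tris/NaCl/DTT/glycerol buffer at room temperature for 30 min, then washed, crosslinked with 0.1% formaldehyde, proximity-ligated with BsaI/T4 ligase (1 h, 37 °C), PCR-amplified and sequenced on an Illumina NextSeq500.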

ETV5 = ETV5 (Homo sapiens, UniProt P41161 1-510); details: protein: recombinant; tags: N-terminal GST; dsDNA, one strand shown
ETV5, sequence (P41161 whole entry): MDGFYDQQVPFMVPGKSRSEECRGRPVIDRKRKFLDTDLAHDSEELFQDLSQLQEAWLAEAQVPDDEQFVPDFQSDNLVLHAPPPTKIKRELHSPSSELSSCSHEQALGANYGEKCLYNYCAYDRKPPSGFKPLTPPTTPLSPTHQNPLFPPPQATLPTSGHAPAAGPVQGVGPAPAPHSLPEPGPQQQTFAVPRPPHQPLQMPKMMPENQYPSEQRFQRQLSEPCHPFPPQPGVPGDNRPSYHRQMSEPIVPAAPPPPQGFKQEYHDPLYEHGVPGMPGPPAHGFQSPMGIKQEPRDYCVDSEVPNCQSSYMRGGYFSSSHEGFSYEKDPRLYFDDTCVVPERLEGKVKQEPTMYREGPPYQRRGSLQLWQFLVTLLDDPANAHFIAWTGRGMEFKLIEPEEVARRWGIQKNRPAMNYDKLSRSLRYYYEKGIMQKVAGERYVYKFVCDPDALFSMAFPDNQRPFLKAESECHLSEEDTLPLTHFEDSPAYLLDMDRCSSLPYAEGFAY
Method in brief: as §1

HSF1 = HSF1 (Homo sapiens, UniProt Q00613 1-529); details: protein: recombinant; tags: N-terminal GST; chain copies: 3; dsDNA, one strand shown
HSF1, sequence (Q00613 whole entry): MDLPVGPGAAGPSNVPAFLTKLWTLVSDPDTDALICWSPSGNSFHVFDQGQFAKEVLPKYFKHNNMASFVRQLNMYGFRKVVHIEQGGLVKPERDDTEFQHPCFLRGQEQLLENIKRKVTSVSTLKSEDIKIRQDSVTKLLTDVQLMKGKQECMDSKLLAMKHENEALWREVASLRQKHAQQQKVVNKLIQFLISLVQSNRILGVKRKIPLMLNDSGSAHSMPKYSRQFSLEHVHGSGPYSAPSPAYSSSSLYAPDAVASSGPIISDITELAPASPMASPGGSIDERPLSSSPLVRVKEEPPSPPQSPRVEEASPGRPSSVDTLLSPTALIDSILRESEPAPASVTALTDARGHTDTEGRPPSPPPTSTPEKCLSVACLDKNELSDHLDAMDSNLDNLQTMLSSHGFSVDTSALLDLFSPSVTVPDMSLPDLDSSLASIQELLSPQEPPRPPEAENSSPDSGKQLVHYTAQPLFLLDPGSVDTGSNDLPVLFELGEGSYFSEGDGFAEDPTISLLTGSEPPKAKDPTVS
Method in brief: as §1

ELF4 = ELF4 (Homo sapiens, UniProt Q99607 1-663); details: protein: recombinant; tags: N-terminal GST; dsDNA, one strand shown
ELF4, sequence (Q99607 whole entry): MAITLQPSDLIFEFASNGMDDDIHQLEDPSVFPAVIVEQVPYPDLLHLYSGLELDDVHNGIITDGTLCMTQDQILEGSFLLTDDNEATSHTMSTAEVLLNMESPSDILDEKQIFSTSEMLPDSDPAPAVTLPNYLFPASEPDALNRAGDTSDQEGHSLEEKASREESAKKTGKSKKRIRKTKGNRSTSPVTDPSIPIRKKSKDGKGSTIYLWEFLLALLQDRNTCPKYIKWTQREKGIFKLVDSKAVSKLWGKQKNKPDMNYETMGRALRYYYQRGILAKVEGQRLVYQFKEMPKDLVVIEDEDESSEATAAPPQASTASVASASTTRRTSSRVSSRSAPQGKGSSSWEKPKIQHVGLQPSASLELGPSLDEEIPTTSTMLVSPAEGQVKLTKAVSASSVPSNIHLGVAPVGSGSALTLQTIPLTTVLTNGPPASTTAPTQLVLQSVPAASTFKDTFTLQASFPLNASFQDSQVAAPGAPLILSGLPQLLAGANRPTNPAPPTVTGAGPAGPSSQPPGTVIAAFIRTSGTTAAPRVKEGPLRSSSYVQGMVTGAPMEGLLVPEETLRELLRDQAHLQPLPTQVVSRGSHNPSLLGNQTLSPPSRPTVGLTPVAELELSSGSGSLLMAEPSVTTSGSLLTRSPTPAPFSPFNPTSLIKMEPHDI
Method in brief: as §1

ELK4 = target: T2, ELK4 (Homo sapiens, UniProt P28324-2 1-405); details: protein: recombinant; tags: N-terminal GST; dsDNA, one strand shown
T2 sequence: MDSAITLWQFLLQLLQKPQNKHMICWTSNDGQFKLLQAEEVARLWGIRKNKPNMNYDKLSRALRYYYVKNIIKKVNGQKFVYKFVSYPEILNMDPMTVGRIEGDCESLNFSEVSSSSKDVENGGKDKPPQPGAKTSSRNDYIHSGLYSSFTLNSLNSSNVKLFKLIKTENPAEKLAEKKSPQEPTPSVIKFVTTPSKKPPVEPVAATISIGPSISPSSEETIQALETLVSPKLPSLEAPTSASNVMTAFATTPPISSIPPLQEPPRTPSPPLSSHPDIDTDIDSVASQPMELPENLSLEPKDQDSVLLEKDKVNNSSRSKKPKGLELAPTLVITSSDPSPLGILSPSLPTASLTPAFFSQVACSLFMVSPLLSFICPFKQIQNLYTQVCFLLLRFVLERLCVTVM
Method in brief: as §1

ETV2 = target: T3, ETV2 (Homo sapiens, UniProt O00321 1-342); details: protein: recombinant; tags: N-terminal GST; dsDNA, one strand shown
T3 sequence: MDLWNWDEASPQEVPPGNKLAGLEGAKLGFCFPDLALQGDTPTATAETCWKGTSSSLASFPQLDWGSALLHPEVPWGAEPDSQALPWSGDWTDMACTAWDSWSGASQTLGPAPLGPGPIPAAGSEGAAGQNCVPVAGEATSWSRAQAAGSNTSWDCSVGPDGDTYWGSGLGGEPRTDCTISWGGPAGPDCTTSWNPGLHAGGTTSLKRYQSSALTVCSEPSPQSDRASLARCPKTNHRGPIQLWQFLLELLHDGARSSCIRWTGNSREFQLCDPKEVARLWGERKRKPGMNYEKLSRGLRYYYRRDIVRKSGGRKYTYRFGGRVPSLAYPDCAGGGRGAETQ
Method in brief: as §1

CRX = CRX (Homo sapiens, UniProt O43186 1-299); details: protein: recombinant; tags: N-terminal GST; dsDNA, one strand shown
CRX, sequence (O43186 whole entry): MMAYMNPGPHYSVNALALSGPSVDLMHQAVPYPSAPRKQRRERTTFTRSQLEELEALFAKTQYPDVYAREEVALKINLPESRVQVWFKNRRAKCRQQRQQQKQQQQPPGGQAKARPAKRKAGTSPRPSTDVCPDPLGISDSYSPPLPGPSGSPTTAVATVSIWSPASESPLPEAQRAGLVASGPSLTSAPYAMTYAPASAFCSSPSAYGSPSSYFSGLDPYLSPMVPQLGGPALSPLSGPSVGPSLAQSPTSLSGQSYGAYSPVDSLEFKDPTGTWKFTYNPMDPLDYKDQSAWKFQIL
Method in brief: as §1

ETV1 = ETV1 (Homo sapiens, UniProt P50549 1-477); details: protein: recombinant; tags: N-terminal GST; dsDNA, one strand shown
ETV1, sequence (P50549 whole entry): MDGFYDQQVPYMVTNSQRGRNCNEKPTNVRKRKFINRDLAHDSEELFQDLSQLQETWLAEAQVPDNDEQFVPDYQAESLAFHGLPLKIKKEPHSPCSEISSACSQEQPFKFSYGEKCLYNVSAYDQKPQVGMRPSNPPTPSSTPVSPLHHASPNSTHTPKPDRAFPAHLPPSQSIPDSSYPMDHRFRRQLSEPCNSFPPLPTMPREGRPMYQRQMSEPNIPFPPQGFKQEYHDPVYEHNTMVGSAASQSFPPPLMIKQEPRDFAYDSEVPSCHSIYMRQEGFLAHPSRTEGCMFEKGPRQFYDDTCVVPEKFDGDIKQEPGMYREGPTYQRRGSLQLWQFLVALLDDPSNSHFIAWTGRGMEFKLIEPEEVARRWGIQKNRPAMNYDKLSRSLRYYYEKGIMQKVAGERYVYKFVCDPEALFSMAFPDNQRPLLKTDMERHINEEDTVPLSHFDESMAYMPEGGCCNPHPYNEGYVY
Method in brief: as §1

ERF = target: T4, ERF (Homo sapiens, UniProt P50548 1-548); details: protein: recombinant; tags: N-terminal GST; dsDNA, one strand shown
T4 sequence: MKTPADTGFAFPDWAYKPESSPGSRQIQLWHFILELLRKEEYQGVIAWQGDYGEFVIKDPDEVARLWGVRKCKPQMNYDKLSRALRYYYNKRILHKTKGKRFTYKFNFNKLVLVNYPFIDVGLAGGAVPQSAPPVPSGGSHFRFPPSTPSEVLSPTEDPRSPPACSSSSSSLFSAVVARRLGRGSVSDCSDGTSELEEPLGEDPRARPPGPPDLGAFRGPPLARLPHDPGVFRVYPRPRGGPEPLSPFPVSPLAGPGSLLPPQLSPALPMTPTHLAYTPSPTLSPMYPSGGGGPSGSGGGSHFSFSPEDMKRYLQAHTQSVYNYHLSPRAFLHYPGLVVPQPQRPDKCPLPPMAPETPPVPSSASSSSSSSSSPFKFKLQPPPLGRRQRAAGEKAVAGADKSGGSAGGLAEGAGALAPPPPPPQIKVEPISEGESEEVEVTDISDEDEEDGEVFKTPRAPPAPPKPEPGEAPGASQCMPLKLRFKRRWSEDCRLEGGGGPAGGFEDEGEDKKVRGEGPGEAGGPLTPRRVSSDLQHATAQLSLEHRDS
Method in brief: as §1

ETV3L = target: T5, ETV3L (Homo sapiens, UniProt Q6ZN32 1-361); details: protein: recombinant; tags: N-terminal GST; dsDNA, one strand shown
T5 sequence: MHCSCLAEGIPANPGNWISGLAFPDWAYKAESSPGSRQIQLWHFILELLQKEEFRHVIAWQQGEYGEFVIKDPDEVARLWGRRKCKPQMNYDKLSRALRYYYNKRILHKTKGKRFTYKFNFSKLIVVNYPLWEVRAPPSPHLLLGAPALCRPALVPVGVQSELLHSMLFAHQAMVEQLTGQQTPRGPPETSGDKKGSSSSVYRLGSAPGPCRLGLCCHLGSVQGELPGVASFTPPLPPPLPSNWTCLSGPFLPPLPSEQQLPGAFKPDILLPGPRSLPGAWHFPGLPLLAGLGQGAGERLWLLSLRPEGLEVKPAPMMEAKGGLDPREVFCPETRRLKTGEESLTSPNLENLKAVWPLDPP
Method in brief: as §1

ETS2 = target: T6, ETS2 (Homo sapiens, UniProt P15036 1-469); details: protein: recombinant; tags: N-terminal GST; dsDNA, one strand shown
T6 sequence: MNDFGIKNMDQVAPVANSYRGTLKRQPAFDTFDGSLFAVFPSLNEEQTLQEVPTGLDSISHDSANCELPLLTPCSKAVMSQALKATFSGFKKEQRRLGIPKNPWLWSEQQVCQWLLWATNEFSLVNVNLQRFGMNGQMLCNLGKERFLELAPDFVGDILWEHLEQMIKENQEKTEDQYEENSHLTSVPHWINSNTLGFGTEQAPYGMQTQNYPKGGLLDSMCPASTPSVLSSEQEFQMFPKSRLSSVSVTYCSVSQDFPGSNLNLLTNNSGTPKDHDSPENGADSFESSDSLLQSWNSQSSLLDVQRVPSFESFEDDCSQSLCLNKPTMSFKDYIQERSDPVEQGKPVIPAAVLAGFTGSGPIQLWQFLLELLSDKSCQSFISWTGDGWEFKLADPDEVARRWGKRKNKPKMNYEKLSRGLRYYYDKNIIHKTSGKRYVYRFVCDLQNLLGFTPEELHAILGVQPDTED
Method in brief: as §1

ETV6 = ETV6 (Homo sapiens, UniProt P41212 1-452); details: protein: recombinant; tags: N-terminal GST; dsDNA, one strand shown
ETV6, sequence (P41212 whole entry): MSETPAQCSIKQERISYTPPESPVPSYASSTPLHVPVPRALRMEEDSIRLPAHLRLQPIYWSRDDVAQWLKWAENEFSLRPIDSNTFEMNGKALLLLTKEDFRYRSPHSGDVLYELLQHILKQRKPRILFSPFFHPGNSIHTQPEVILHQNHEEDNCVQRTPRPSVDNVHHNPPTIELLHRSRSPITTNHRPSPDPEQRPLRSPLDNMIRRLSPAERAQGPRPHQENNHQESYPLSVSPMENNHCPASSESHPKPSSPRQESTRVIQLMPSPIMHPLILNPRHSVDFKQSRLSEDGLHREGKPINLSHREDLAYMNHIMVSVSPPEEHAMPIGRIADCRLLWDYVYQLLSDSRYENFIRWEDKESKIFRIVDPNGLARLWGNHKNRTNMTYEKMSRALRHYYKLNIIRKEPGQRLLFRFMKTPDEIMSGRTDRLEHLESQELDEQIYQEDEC
Method in brief: as §1

ELF3 = target: T7, ELF3 (Homo sapiens, UniProt P78545 1-371); details: protein: recombinant; tags: N-terminal GST; dsDNA, one strand shown
T7 sequence: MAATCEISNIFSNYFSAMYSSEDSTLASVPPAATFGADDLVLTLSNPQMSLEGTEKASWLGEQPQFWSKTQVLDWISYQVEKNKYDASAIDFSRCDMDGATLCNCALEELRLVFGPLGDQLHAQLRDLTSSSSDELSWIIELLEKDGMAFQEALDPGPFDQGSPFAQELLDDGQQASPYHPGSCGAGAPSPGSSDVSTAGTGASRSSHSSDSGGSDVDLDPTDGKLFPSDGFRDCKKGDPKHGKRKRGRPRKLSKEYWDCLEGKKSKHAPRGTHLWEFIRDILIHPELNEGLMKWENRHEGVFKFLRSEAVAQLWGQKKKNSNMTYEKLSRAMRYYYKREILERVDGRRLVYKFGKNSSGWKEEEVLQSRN
Method in brief: as §1

SPDEF = target: T8, SPDEF (Homo sapiens, UniProt O95238 1-335); details: protein: recombinant; tags: N-terminal GST; dsDNA, one strand shown
T8 sequence: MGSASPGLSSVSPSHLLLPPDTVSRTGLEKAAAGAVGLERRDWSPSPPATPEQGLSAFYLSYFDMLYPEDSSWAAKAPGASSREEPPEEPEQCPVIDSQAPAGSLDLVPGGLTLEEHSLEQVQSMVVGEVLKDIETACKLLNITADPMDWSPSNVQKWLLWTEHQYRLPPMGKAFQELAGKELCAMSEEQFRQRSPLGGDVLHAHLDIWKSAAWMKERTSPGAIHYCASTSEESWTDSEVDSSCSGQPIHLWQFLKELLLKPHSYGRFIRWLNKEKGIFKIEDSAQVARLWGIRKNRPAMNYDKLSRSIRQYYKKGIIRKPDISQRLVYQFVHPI
Method in brief: as §1

ELF5 = target: T9, ELF5 (Homo sapiens, UniProt Q9UKW6-2 1-255); details: protein: recombinant; tags: N-terminal GST; dsDNA, one strand shown
T9 sequence: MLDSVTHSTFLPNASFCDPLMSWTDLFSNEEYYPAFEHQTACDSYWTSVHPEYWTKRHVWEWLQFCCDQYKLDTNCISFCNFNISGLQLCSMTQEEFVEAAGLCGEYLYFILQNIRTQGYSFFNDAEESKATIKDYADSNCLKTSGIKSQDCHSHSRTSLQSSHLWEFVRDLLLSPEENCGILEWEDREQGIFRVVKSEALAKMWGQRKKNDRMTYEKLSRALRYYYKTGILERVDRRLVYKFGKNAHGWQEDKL
Method in brief: as §1

ETV3 = target: T10, ETV3 (Homo sapiens, UniProt P41162-2 1-143); details: protein: recombinant; tags: N-terminal GST; dsDNA, one strand shown
T10 sequence: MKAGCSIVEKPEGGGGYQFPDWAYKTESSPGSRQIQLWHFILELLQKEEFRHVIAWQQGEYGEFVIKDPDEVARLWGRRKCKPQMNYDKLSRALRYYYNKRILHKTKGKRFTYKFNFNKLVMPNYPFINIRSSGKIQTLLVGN
Method in brief: as §1

ETV7 = target: T11, ETV7 (Homo sapiens, UniProt Q9Y603 1-341); details: protein: recombinant; tags: N-terminal GST; dsDNA, one strand shown
T11 sequence: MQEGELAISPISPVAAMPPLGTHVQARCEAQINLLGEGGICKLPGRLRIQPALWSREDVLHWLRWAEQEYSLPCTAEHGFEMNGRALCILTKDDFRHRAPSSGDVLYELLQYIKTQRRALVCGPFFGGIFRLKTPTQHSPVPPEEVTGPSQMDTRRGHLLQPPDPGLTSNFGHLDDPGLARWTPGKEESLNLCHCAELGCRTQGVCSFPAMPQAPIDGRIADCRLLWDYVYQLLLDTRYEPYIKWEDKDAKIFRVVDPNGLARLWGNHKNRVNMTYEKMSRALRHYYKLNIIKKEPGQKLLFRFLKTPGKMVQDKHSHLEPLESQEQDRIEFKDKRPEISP
Method in brief: as §1

Sequence	binding signal (FEV)	binding signal (ETV5)	binding signal (HSF1)	binding signal (ELF4)	binding signal (ELK4)	binding signal (ETV2)	binding signal (CRX)	binding signal (ETV1)	binding signal (ERF)	binding signal (ETV3L)	binding signal (ETS2)	binding signal (ETV6)	binding signal (ELF3)	binding signal (SPDEF)	binding signal (ELF5)	binding signal (ETV3)	binding signal (ETV7)
AGATAA	1.01 fold enrichment (6-mer frequency, TF over GST control)	1.01 fold enrichment (6-mer frequency, TF over GST control)	1.68 fold enrichment (6-mer frequency, TF over GST control)	1.09 fold enrichment (6-mer frequency, TF over GST control)	1.08 fold enrichment (6-mer frequency, TF over GST control)	1.17 fold enrichment (6-mer frequency, TF over GST control)	2 fold enrichment (6-mer frequency, TF over GST control)	1.04 fold enrichment (6-mer frequency, TF over GST control)	1.02 fold enrichment (6-mer frequency, TF over GST control)	1.09 fold enrichment (6-mer frequency, TF over GST control)	1.04 fold enrichment (6-mer frequency, TF over GST control)	1.06 fold enrichment (6-mer frequency, TF over GST control)					
GCATTC	1.08 fold enrichment (6-mer frequency, TF over GST control)	1.1 fold enrichment (6-mer frequency, TF over GST control)	1.17 fold enrichment (6-mer frequency, TF over GST control)	1.1 fold enrichment (6-mer frequency, TF over GST control)	1.05 fold enrichment (6-mer frequency, TF over GST control)	1.09 fold enrichment (6-mer frequency, TF over GST control)		1.24 fold enrichment (6-mer frequency, TF over GST control)	1.16 fold enrichment (6-mer frequency, TF over GST control)	1.07 fold enrichment (6-mer frequency, TF over GST control)	1.08 fold enrichment (6-mer frequency, TF over GST control)	1.19 fold enrichment (6-mer frequency, TF over GST control)	1.11 fold enrichment (6-mer frequency, TF over GST control)	1.1 fold enrichment (6-mer frequency, TF over GST control)	1.06 fold enrichment (6-mer frequency, TF over GST control)	1.17 fold enrichment (6-mer frequency, TF over GST control)	
CGTTCA	1.25 fold enrichment (6-mer frequency, TF over GST control)	1.16 fold enrichment (6-mer frequency, TF over GST control)	1.03 fold enrichment (6-mer frequency, TF over GST control)	1.17 fold enrichment (6-mer frequency, TF over GST control)	1.14 fold enrichment (6-mer frequency, TF over GST control)	1.19 fold enrichment (6-mer frequency, TF over GST control)		1.18 fold enrichment (6-mer frequency, TF over GST control)	1.2 fold enrichment (6-mer frequency, TF over GST control)	1.25 fold enrichment (6-mer frequency, TF over GST control)	1.12 fold enrichment (6-mer frequency, TF over GST control)	1.19 fold enrichment (6-mer frequency, TF over GST control)	1.13 fold enrichment (6-mer frequency, TF over GST control)	1.14 fold enrichment (6-mer frequency, TF over GST control)	1.08 fold enrichment (6-mer frequency, TF over GST control)	1.12 fold enrichment (6-mer frequency, TF over GST control)	1.07 fold enrichment (6-mer frequency, TF over GST control)
